# Measured values published in the supplement of paper PMC12350171.
# Counter-ions that a name gives are not always drawn. A number with no mark means an inactive call.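 How the source made its calls: active = AUC significantly below DMSO controls by Student t-fit with adjusted P under 0.01; inactive = not significantly reduced.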
# Tested on: Haemophilus parainfluenzae
# Assay: growth AUC normalised to DMSO control (fraction of control); higher = less growth inhibition, active = hit call of the paper
# Details: 20 µM
# Procedure, shortened: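 Pathogens passaged twice anaerobically were inoculated at a starting OD578 of 0.01 into pre-reduced mGAM plates with drug at 20 μM and 1% DMSO, sealed with breathable membranes. Haemophilus parainfluenzae medium was supplemented with hemin and NAD. OD578 was read hourly for 24 h, with three biological replicates. Growth-curve AUC was computed by the trapezoidal rule up to the exponential-to-stationary transition and normalised to DMSO controls on the same plate.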
row,Compound,growth AUC normalised to DMSO control
1,Cc1c(NC(C)C)c(=O)n(-c2ccccc2)n1C [Isopyrin hydrochloride],0.967
2,Cc1ccc(Cl)c(Nc2ccccc2C(=O)O)c1Cl [Meclofenamic acid sodium salt monohydrate],0.94
3,O=c1oc2ccccc2c(O)c1Cc1c(O)c2ccccc2oc1=O [Dicumarol],1.31
4,CCCc1cc(C(N)=S)ccn1 [Prothionamide],1.04
5,C[C@]12CC[C@@H]3c4ccc(O)cc4C[C@@H](CCCCCCCCC[S+]([O-])CCCC(F)(F)C(F)(F)F)[C@H]3[C@@H]1CC[C@@H]2O (some centres not stated) [Fulvestrant],1.32
6,CC12CC3CC(C)(C1)CC(N)(C3)C2 [Memantine hydrochloride],0.986
7,COC(=O)CCc1ccc(OCC(O)CNC(C)C)cc1 (configuration not stated) [Esmolol hydrochloride],1.09
